Laboratory results published in PubChem BioAssay (Tox21).
Values joined by “and” are separate entries in the source; they are usually repeats but may differ in a detail not shown here. Equal values may be shown once. Records with an inconclusive call do not appear. Where a call stands in place of a potency, no number is given. Unmarked numbers belong to inactive results. Active and inactive are the calls of the source. Calls come from the whole dose curve; as a rule, active = well fitted cell-killing curve with a large enough effect in the repeat runs; inconclusive = weak or mixed curves, or effect the other way; inactive = flat fitted curve, though single readings scatter.

Assay: qHTS assay to identify small molecule agonists of the sonic hedgehog signaling (Shh) pathway - cell viability counter screen (AID 1259366); note: nearly all actives have a fitted effect of over 50% in size
Settings: NIH/3T3 Gli1-Luc viability, CellTiter-Fluor, 24 h; series mostly up to 92.4 µM
From the text: National Center for Advancing Translational Sciences [NCATS]
NIH Chemical Genomics Center [NCGC]
U.S. Environmental Protection Agency [EPA]
National Institutes of Environmental Health Sciences [NIEHS]
National Toxicology Program [NTP]
U.S. Food and Drug Administration [FDA]
The sonic hedgehog (Shh) pathway is essential for normal embryonic development. Dysregulation of the Shh pathway can cause severe developmental defects in organs. Therefore chemicals that interfere with the pathway are potential developmental toxicants. A cell line designated 3T3Gli1-Luc (DMB/OARSA/CFSAN/FDA, Laurel, MD), a NIH/3T3 derived clone containing stably integrated Gli1-Luc reporter is used to detect chemical interference of the Shh pathway, by changes in the expression of the firefly Luc gene under the control of the Gli1 transcriptional response element. This cell line was used to screen Tox21 libraries for identifying and prioritizing the potential developmental toxicants that interfere Shh pathway. The cytotoxicity of the compounds was tested in parallel by measuring the cell viability using CellTiter-Fluor assay system (Promega, Madison, WI) in the same wells.
Tox21 Assay Protocol Summary:
3T3 Gli1-Luc cells were dispensed at 2,000 per well in 5uL of culture medium into white solid bottom 1536-well plates (Greiner Bio-One, Monroe, NC) using a Multidrop Combi (Thermo Scientific, Waltham, MA) dispenser. The assay plates were incubated at 37 C and 5% CO2 for 4hr, and then 23nL of compounds dissolved in DMSO and positive control were transferred using a Pintool station (Wako, San Diego, CA). The assay plates were incubated at 37C and 5% CO2 for 24hr. For viability read, after 23hr of compound treatment, 1uL of CellTiter-Fluor reagent (Promega Corporation, Madison, WI) was added to each well of the assay plates using Flying Reagent Dispenser (FRD, Aurora Discovery, San Diego, CA) and incubated the assay plates at 37C for 1hr. The fluorescence signal was quantified using a ViewLux plate reader (Perkin Elmer, Shelton, CT).
Potency is the fitted concentration of half-maximal effect.

| Structure (SMILES) | Potency | viability change, negative = cytotoxic |
| --- | --- | --- |
| Cc1cccc(C)c1OCC(=O)N[C@@H](Cc1ccccc1)[C@@H](O)C[C@H](Cc1ccccc1)NC(=O)[C@H](C(C)C)N1CCCNC1=O | 15 µM (active) |  |
| CC[N+]1(CC)CCC(=C(c2ccccc2)c2ccccc2)C1C (stereo not given) | inactive |  |
| COc1ccnc(CS(=O)c2nc3ccc(OC(F)F)cc3[nH]2)c1OC (stereo not given) | inactive |  |
| O=C(c1ccc(F)cc1)C1CCN(CCn2c(=S)[nH]c3ccccc3c2=O)CC1 | inactive |  |
| Cc1cccc(Nc2ccccc2)c1 | inactive |  |
| CCOCC(O)COc1ccc(NC(=O)CC[S+](C)C)cc1 (stereo not given) | inactive |  |
| C=CC(=O)OCCOCCOC(=O)C=C | 21.8 µM (active) |  |
| CO[C@@H]1[C@H](OC(=O)/C=C/C=C/C=C/C=C/C(=O)O)CC[C@]2(CO2)[C@H]1[C@@]1(C)O[C@@H]1CC=C(C)C | inactive |  |
| Brc1c2ccccc2cc2ccccc12 | inactive |  |
| C=CC(=O)OCCOCCOCCOCCOC(=O)C=C | 27.4 µM (active) and 21.5 µM (active) |  |
| C=C1[C@H]2CC[C@@H]3[C@H]2C(C)(C)CCC[C@]13C | inactive |  |
| CCCCCCCN | inactive |  |
| COC(=O)C1=C(C)NC(COC(N)=O)=C(C(=O)OC(C)C)C1c1cccc(Cl)c1Cl (stereo not given) | inactive |  |
| CCCCC(=O)OCC(=O)[C@H]1[C@H](C)C[C@H]2[C@@H]3C[C@H](F)C4=CC(=O)C=C[C@]4(C)[C@@]3(F)[C@@H](O)C[C@@]21C | inactive |  |
| Cc1oc(-c2ccccc2)nc1CCOc1cccc2c1ccn2CCC(=O)O | 21.7 µM (active) |  |
| CCCCO | inactive |  |
| O=C(O)c1nc(Cl)c(Cl)c(Cl)c1Cl | inactive |  |
| Nc1ccc(S(=O)(=O)Nc2ccccc2)cc1 | inactive |  |
| C=CC(=O)OCCOc1ccccc1 | 68.5 µM (active) |  |
| CCN(CC)c1ccc2c(-c3ccccc3C(=O)O)c3ccc(=[N+](CC)CC)cc-3oc2c1 | 4.33 µM (active) |  |

| Structure (SMILES) | Potency | viability change, negative = cytotoxic |
| --- | --- | --- |
| COc1ccc(-c2nc3ccc(C4=NNC(=O)CC4C)cc3[nH]2)cc1 (stereo not given) | inactive |  |
| O=C(O)C1(C(=O)O)CCC1.[NH2-].[NH2-].[Pt+2] | inactive |  |
| OC(CN1CCC(Cc2ccc(F)cc2)CC1)c1ccc(Cl)cc1 (stereo not given) | inactive |  |
| CCCCCCCCCCO[C@@H]1O[C@H](CO)[C@@H](O)[C@H](O)[C@H]1O | inactive |  |
| O=[N+]([O-])c1cccc(S(=O)(=O)O)c1 | inactive |  |
| Nc1cccc([N+](=O)[O-])c1 | inactive |  |
| CCOc1ccc(O)cc1 | inactive |  |
| Nc1ncn([C@H]2C[C@H](O)[C@@H](CO)O2)c(=O)n1 | inactive |  |
| O=C(NCCO[N+](=O)[O-])c1cccnc1 | inactive |  |
| Cn1c(=O)cc(Oc2ccc(F)cc2F)c2cnc(NCC(C)(C)O)nc21 | inactive |  |
| c1cc(CCCc2ccncc2)ccn1 | inactive |  |
| OCCN1CCN(CCCN2c3ccccc3C=Cc3ccccc32)CC1 | 11.9 µM (active) |  |
| Cc1nn(C)c(Oc2ccccc2)c1/C=N/OCc1ccc(C(=O)OC(C)(C)C)cc1 | inactive |  |
| O=C(O)c1ccccc1Cl | inactive |  |
| NCC(=O)O |  | -1.71% [at 19 µM] |
| Brc1c2ccccc2c(Br)c2ccccc12 |  | 2.56% [at 8.39 µM] |
| CCC(=O)O[C@]1(C(=O)CCl)[C@@H](C)C[C@H]2[C@@H]3CCC4=CC(=O)C=C[C@]4(C)[C@@]3(F)[C@@H](O)C[C@@]21C | inactive |  |
| C#C[C@]1(O)CC[C@H]2[C@@H]3CCc4cc(OC5CCCC5)ccc4[C@H]3CC[C@@]21C | inactive |  |
| COc1cc2nc(Cl)nc(N)c2cc1OC | inactive |  |
| COc1cc(C(=O)OCCCN2CCCN(CCCOC(=O)c3cc(OC)c(OC)c(OC)c3)CC2)cc(OC)c1OC | 6.68 µM (active) |  |
